# Pf growth 48h = inhibits P. falciparum growth in the first generation, 48 h. AID 504832. P. falciparum luciferase growth in erythrocytes, 48 h. hit rate 5.9% among 310,000. Potency, µM (series often up to 28.7 µM), for inactives: top-dose activity change, negative = inhibition, hits mostly inhibitors; also: potency is read from the fitted curve at half-maximal effect; % is scaled to controls: 0 for no effect and ±100 for the full control effect
#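 Compounds are pin-transferred into medium, infected erythrocytes (2% hematocrit, 0.1% parasitemia final) are added, and plates sit one parasite generation at 37 C in 5% CO2. Detection reagent is then added and luminescence measured.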
# Cycloheximide cs = counter-screen for Shiga toxin inhibitors: cycloheximide protein synthesis inhibition. cell reporter, cycloheximide protein synthesis inhibition counterscreen. max response, %. hit rate 12% among 300,000; in the data active = max response mostly above about 13%, no sharp cut-off; inactive = mostly below about 14%; also: read at 38.3 µM for the half of the compounds with a filed dose; 0% is about no effect
# Shiga toxin inh = inhibitors of Shiga toxin in Vero cells; Vero cells, Shiga toxin protein synthesis inhibition reporter; inhibition, % at 38.7 µM; hit rate 9.2% among 290,000; AID 2315; in the data active = inhibition mostly above about 28%, no sharp cut-off; inactive = mostly below about 43%; also: 0% is about no effect
# HCMV antiviral = blocks human cytomegalovirus replication. HFF cells, HCMV-luciferase reporter, 72 h; active compounds read low. activity change, negative = inhibition, % at 57.5 µM. hit rate 4.5% among 410,000. AID 1259415; in the data active = activity change below about -60%; inconclusive = no clear call, values can overlap the other calls; inactive = above about -39%; also: % is scaled to controls: 0 for no effect and ±100 for the full control effect
#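 Compounds were evaluated in HFFs infected with an HCMV luciferase reporter virus (MOI 1 PFU/cell). Luciferase in lysates collected 72 h post infection served as the replication measure.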
# Pf growth 96h = inhibits malaria parasite growth, 96 h; P. falciparum luciferase reporter growth, 96 h; Potency, µM (top dose mostly 28.7 µM), for inactives: at the top dose activity change, negative = inhibition, hits mostly inhibitors; hit rate 6.9% among 320,000; also: potency is read from the fitted curve at half-maximal effect; % is scaled to controls: 0 for no effect and ±100 for the full control effect
#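 Two parasite generations (96 h, 37 C, 5% CO2) of compound exposure in infected erythrocytes (0.05% parasitemia, 2% hematocrit). Luciferase-reporter P. falciparum; decreased luminescence indicates inhibited growth, aimed at apicoplast-acting delayed death.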
# Starred values were filed as active, the others as inactive; i = inactive; ? = inconclusive; nt = no result given; [ ] = another dose, or the depositor's remark. An excerpt weighted towards active compounds, which were near 20% of everything screened. Unless noted, calls follow the shape of the dose curve; as a rule, active = well fitted inhibition curve with a large enough effect; inconclusive = small, poorly fitted or top-dose-only effect, or another doubt; inactive = no such curve, though single readings can be large or run the other way.
SMILES,Pf growth 48h,Cycloheximide cs,Shiga toxin inh,HCMV antiviral,Pf growth 96h
CC(=O)Nc1ccc(/C=C/c2nc(-c3ccccc3O)n(-c3ccccc3)n2)cc1,nt,nt,nt,27,nt
CCn1cc2nc(SCc3cc(C)ccc3C)n(Cc3ccc(OC)cc3)c(=O)c2n1,nt,nt,nt,2,nt
Cc1nc(-c2ccccc2)sc1CCNC(=O)C(=O)Nc1ccc(F)c(Cl)c1,nt,nt,nt,-1,nt
COc1ccc(-n2c(C)c3c(C)nnc(C)c3c2C)cc1OC,nt,nt,nt,-60*,nt
O=C(NC(c1ccc(F)cc1)c1ccc2ccccc2n1)C1CCN(Cc2cccc(C(F)(F)F)c2)CC1 (stereo unspecified),nt,nt,nt,-7,nt
Cc1ccc(-c2cc(C(=O)Nc3c(C#N)cnn3C)no2)cc1,20%,14*,56*,65,nt
CCCOc1ccc(CCCN=C(N)N)cc1Cl,?,0,27,-74*,-12%
O=C(O)CC(Cc1ccccc1)C(=O)NCC12CC3CC(CC(C3)C1)C2 (stereo unspecified),?,8,-3,-17,-7%
Cc1ccc2c(c1)c(N=Nc1cccc(C(=O)O)c1)c(O)n2C,37%,16*,60*,38,?
Cc1onc(-c2ccccc2Cl)c1C(N)=O,9%,3,-4,13,-3%
CC1CN(C(=O)Nc2ccc(C(=O)NCc3cccc(F)c3)cc2)c2ccccc2S1 (stereo unspecified),nt,nt,nt,6,nt
Cc1nc(-c2ccccc2)sc1-c1n[nH]c(=S)n1C,32%,3,19,-15,?
COc1cc(/C=N/Nc2ccc(Cl)c(C(=O)O)c2)ccc1OC(=O)c1ccc(F)cc1,115%,13,23,25,349%
O=C(/C=C/Nc1ccc(F)cc1)c1cccs1,nt,nt,nt,17,nt
O=C(NCCN1CCOCC1)c1noc2c1CCc1ccccc1-2,159%,49*,71*,81,nt
C(=N\Nc1nc2ccccc2[nH]1)/c1c[nH]c2ccccc12,0.66µM*,54*,67*,3,26%
COc1ccc(N2CC(NC(=O)Cc3cccs3)CC2=O)cc1OC (stereo unspecified),nt,nt,nt,14,nt
O=C(COC(=O)c1cc(-c2ccncc2)nc2ccccc12)Nc1ccc2c(c1)OCO2,-7%,20,-11,nt,19%
CCc1noc(C)c1C(=O)N1CC(C)SC1=Nc1ccc(Cl)cc1 (stereo unspecified),10µM*,nt,nt,-26,13µM*
Nc1nc(SCc2ccccc2)ns1,77%,17*,35*,74,nt
CCn1cc(CNC(=O)c2cc(-c3ccc(C)cc3)nc3ccc(Br)cc23)c(C)n1,nt,nt,nt,25,nt
COc1cccc(C2CC(=O)N(c3ccc(F)cc3)C3=C2C(=O)OC3)c1OC (stereo unspecified),nt,nt,nt,-7,nt
O=C(Nc1nccs1)C1CC(=O)N(c2ccc(Cl)cc2)C1 (stereo unspecified),-5%[5.75 µM],-2,-9,15,1%
COc1cccc(CNC(=O)C2CCC(CNS(=O)(=O)c3cccc4cccnc34)CC2)c1 (stereo unspecified),?,8,7,-2,?
COc1cccc(C(=O)NCc2cn3ccsc3n2)c1,18%,16*,9,24,22%
SMILES,Pf growth 48h,Cycloheximide cs,Shiga toxin inh,HCMV antiviral,Pf growth 96h
O=C(CCCCn1c(=O)c2ccccc2n(CC(=O)Nc2ccc(F)cc2F)c1=O)NCc1ccccc1Cl,nt,nt,nt,-9,nt
O=C(c1ccc2oc(CCCc3ccccc3)nc2c1)N1CCCC1,24%,63*,129*,108,22%
CCc1ccc(-c2nc(CCl)cs2)cc1,178%,37*,90*,?,167%
CCN(C(=O)c1cc2c(=O)n3ccccc3nc2n1CCCOC)C1CCCCC1,12µM*,3,-6,-30,15µM*
Cc1ccc(S(=O)(=O)N2C[C@H]3[C@H]4C(=O)N(c5ccccc5)C(=O)[C@H]4C[C@H](OC(=O)NCC4CCCCC4)[C@@]3(O)C2)cc1,nt,nt,nt,-2,nt
CCN1C(=NCCN2CCOCC2)N[C@@H](CCc2ccccc2)C(C(=O)OC)=C1C,?,7,1,nt,102%
CC1CCN(c2nc(/C=C/c3ccccc3)nc3ccccc23)CC1,?,9,13,24,0%
CC1CCc2c(C(=O)NCCN3CCOCC3)csc2C1 (stereo unspecified),60%,9,11,-29,8.3µM*
COc1ccccc1NC(=O)Nc1ccc(Cc2ccncc2)cc1,20%,10,50*,7,10%
COc1cccc(NC(=O)Nc2ccc(CC(=O)O)cc2)c1,21%,-1,24,-17,2.3µM*
OCc1ccccc1,5.4µM*,nt,nt,nt,6µM*
Cc1ccc(NC(=S)NCCc2ccccc2)nc1,21%,25*,76*,-115*,-11%
COC(=O)c1c(-c2ccc(Cl)cc2)noc1N1CCN(c2ccc(C)cc2C)CC1,nt,nt,nt,5,nt
O=C(Nc1ccc(N2CCCC2)cc1)C(c1ccccc1)c1ccccc1,nt,-7,-9,-3,4.7µM*
O=C(CSc1nc2ccc(NC(=O)CSc3nnnn3Cc3ccccc3)cc2s1)Nc1ccccc1,13µM*,1,13,19,?
O=C(c1ccco1)N1CCN(C(=O)c2[nH]c(C(F)(F)F)nc2-c2ccccc2)CC1,nt,nt,nt,23,nt
C#CCNC(=O)C1=C[C@H](C)C[C@H](OCc2ccc(CO)cc2)O1,nt,nt,nt,-8,nt
Cc1ccccc1-n1c(SCc2cc(=O)n3ccccc3n2)nc2[nH]ncc2c1=O,?,-1,-16,12,13µM*
O=C(NCCc1ccccc1)c1ccccc1C(=O)NCCc1ccccc1,nt,nt,nt,10,nt
O=C(NCC1CCN(Cc2ccc(Cl)cc2)CC1)C1CCCN(c2ncnc3c2nc2n3CCCCC2)C1 (stereo unspecified),12µM*,-1,13,-79*,3%
OCCNc1c2ccccc2nc2ccccc12,?,3,18,-101*,?
FC(F)(F)c1cc(CCN2CCNC[C@H]2Cc2cccc3ccccc23)cc(C(F)(F)F)c1,?,nt,nt,-80*,?
